The text below walks through data of PubChem BioAssay (EPA / NIEHS).

Calls of active or inactive are those of the source. How the source made its calls: active means hit-call score of the fitted dose curve at least 0.9, where 1 is the maximum; inactive means score below 0.9.

Read-out in the first experiment: not listed separately
Kind of experiment: BSK_BE3C_SRB: Viability Assessment in the BioMAP Diversity Plus: BE3C Assay (AID 2283028).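 Further: measured 24 h after chemical dosing.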 Particulars: primary human bronchial epithelial cells. In outline:
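Cytotoxicity read-out: SRB (0.1%) staining of TCA-fixed (10%) human lung bronchial epithelial cells, absorbance 560 nm, 24 h post-dosing. Curves fitted both directions relative to DMSO.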
For the molecule `CCc1nc(N)nc(N)c1-c1ccc(Cl)cc1`, the result was inactive.
In the case of `O=C1CCCCC1`, the result was inactive.
Same read-out and setting: the result for `O=C(O)CN(CC(=O)O)CC(=O)O` reads “inactive”; that for `CC(=O)OC1CC(C)OC(C)O1` (stereo not given), “inactive”.
For `COC(=O)[C@H]1[C@H]2C[C@@H]3c4[nH]c5cc(OC)ccc5c4CCN3C[C@H]2C[C@@H](OC(=O)c2cc(OC)c(OC)c(OC)c2)[C@@H]1OC`, the outcome was inactive.
Same read-out and setting: as for `CCCC[C@H]1CN(CC2CCOCC2)C(=O)OC12CCN(C1(C)CCN(C(=O)c3c(C)ncnc3C)CC1)CC2`, the entry is “inactive”.

Read-out in a further experiment: Thrombomodulin, THBD (gene 7056)
Kind of experiment: BSK_3C_Thrombomodulin: BioMAP Diversity Plus: 3C Assay for Thrombomodulin Biomarker Activity (AID 2283029). To be noted: primary human endothelial cells (HUVEC); actives raise or lower the signal. A digest of the protocol: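 Human umbilical vein endothelial cells were exposed to chemicals for 24 h; cell-surface thrombomodulin quantified by ELISA, with bidirectional fitting against DMSO baseline.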
Consider `CN(C)C(=O)NC1(c2ccccc2)CCN(CCC[C@]2(c3ccc(Cl)c(Cl)c3)CCCN(C(=O)c3ccccc3)C2)CC1`, for which the result was inactive.
Still for that read-out and setting: as for `CCCCOC(=O)CCCCC(=O)OCCCC`, the entry is “inactive”; as for `C=CCCCCCCCCCCCC`, “inactive”.
Still for that read-out and setting: as for `Nc1nc(Cl)nc2c1ncn2[C@H]1C[C@H](O)[C@@H](CO)O1`, the entry is “inactive”.
Regarding `Cc1ccc(C(C)(C)C)c(O)c1`, the AC50 is 31.3 µM (active).
Turning to `Oc1ccccc1O`, the result was inactive.
On the same count and under the same terms, as for `CCCCC(CC)COC(=O)CCCCCCCC(=O)OCC(CC)CCCC` (stereo not given), the entry is “inactive”.
On to `CC(=O)[C@@]1(O)CC[C@H]2[C@@H]3CCC4=CC(=O)CC[C@]4(C)[C@H]3CC[C@@]21C`, for which the outcome was inactive.
In the case of `CCCCCCCCCCCCCCOS(=O)(=O)O`, the AC50 is 33.8 µM (active).
For `O=C(O)c1cccnc1`, the result was inactive.
Still for that read-out and setting: as for `Nc1nc(=S)c2[nH]cnc2[nH]1`, the entry is “inactive”.
For the molecule `CCN(CC)CCOc1ccc(C(=C(Cl)c2ccccc2)c2ccccc2)cc1`, the AC50 is 5.39 µM (active).
On to `CCCCc1nc2cccnc2n1Cc1ccc(-c2ccccc2-c2nnn[nH]2)cc1`, for which the outcome was inactive.
In the case of `CC(C)c1cccc(C(C)C)c1`, the result was inactive.
